Laboratory results reported in PubChem BioAssay (EPA / NIEHS).
The source made the active and inactive calls. How the source made its calls: active means hit-call score of the fitted dose curve at least 0.9, where 1 is the maximum; inactive means score below 0.9.

Read-out: MicroRNA 122 (MIR122), gene 406906
Experiment: LTEA_HepaRG_MIR122: Life Technologies and Expression Analysis (LTEA) Assay for MicroRNA 122 (MIR122) using HepaRG (AID 2283516)
Conditions: mRNA level, 48 h; actives raise or lower the signal
Protocol: LTEA_HepaRG is a cell based, multiplexed-readout assay that uses HepaRG, a human liver cell line, with measurements taken at 48 hours after chemical dosing on a 96-well plate.LTEA_HepaRG_MIR122 is one of 102 assay component(s) measured in the LTEA HepaRG cell culture assay. It is a marker of MicroRNA.Data from the assay component LTEA_HepaRG_MIR122 was analyzed into 1 endpoint. This assay endpoint, LTEA_HepaRG_MIR122, was analyzed with bidirectional fitting relative to DMSO as the negative control and baseline of activity. Using a type of inducible reporter, measures of mRNA induction for gain or loss-of-signal activity can be used to understand regulation of transcription factor activity. To generalize the intended target to other relatable targets, this assay endpoint is annotated to the microrna intended target family, where the subfamily is post-transcriptional regulation.
A total of 1060 chemcials from the ToxCast library were tested in eight-point concentration-response experiments. Cell culture and cytotoxicity assays were conducted at Thermo Fisher Scientific's Custom Services facility (Madison, WI). A single lot of human HepaRG cells (Thermo Fisher Scientific, Frederick, MD) was used for the cell culture experiments. 96-well format collagen type I coated plates of human HepaRG cells were prepared using established methods. Briefly, cryopreserved HepaRG cells were thawed, plated at a density of approximately 100,000 cells/well in HepaRG Thaw, Plate, and General Purpose media (HPRG770, Thermo Fisher Scientific), and incubated for 48 hours. 0.5% DMSO was selected as vehicle control to balance the requisite need of DMSO in HepaRG cultures to maintain differentiation (for example, baseline metabolism, proportions of hepatocytes vs. cholangiocytes), while enabling further hepatic receptor pathway activation (for example, PXR and CAR) in response to chemical exposure. 48 hours after plating, the culture medium was replaced with HepaRG Serum-Free Incudtion Media. Cells were exposed to each test chemical in duplicate and maintained in CO2 incubators for another 48 hours. Chemical plates were thawed to room temperature and 200x concentrations of treatment groups were prepared. 8-point conentration-reponse curves were made with the highest exposure at 100 uM, followed by half-log dilutions, all in 0.5% DMSO. Each test plate contained variouse controls, induction positive controls (1mM phenobarbital), cytotoxicity positive controls ([…] aflatoxin B1), vehicle controls (0.5% DMSO), and total lysis controls (0.5% DMSO). Cell morphology images were taken using an Essen IncuCyte FLR automated microscope, with six 96-well plates imaged in about 24 minutes. Images were captured and exported and JPEG files. Spent culture media was transfered to black-well plates for the LDH assay, and remaining media was sorted at -80 C for later use. Cells were treated with RLT buffer and frozen until shipped for gene expression analysis. Total RNA was isolated from the cell suspension in 75 uL of Buffer RLT (Qiagen, Germantown, MD 20874) by Quintiles/Expression Analysis (Durham, NC) using a custom isolation procedure. Total RNA from each plate well was transferred to a preamplification plate. Fluidigm's 96.96 Dynamic ArrayTM (Fluidigm, Amsterdam, the Netherlands) technology was used for gene expression analyses by quantitative reverse transcription polymerase chain reaction (qRT-PCR, performed by Quintiles/Expression Analysis, Durham, NC)89. Standard TaqManTM Assays (Applied Biosystems/ThermoFisher Scientific, Foster City, CA) were used to assess the expression of 93 genes selected based on their selectivity and sensitivity to important hepatic receptors known to be modulated by environmental chemicals; importance in human hepatocyte functionality; and hepatotoxicity. […]

| SMILES | outcome | AC50 |
| --- | --- | --- |
| Cc1ccc(-c2cc(C(F)(F)F)nn2-c2ccc(S(N)(=O)=O)cc2)cc1 | inactive |  |
| NC(=Nc1ccccc1)Nc1ccccc1 | inactive |  |
| CC(C)c1cccc(C(C)C)c1 | inactive |  |
| CCOCCOCCO | inactive |  |
| CCCC(=O)O | inactive |  |
| CCc1cc(C2=C(C(=O)O)N(c3ccccc3C(F)(F)F)S(=O)(=O)c3ccccc32)cc2c1OCO2 | inactive |  |
| CO[C@@H]1COCC[C@@H]1N[C@@H]1CC[C@@](C(=O)N2CCc3ncc(C(F)(F)F)cc3C2)(C(C)C)C1 | inactive |  |
| CCCCCCCCCC[N+](C)(C)[O-] | inactive |  |
| O=C(O)CN(CC(=O)O)CC(=O)O | inactive |  |
| O=C(N[C@@H](c1ccccc1)[C@@H]1CCCCN1)c1cccc(C(F)(F)F)c1Cl | inactive |  |
| O=[Si]=O | inactive |  |
| O=C1CCCCC1 | inactive |  |
| CC(=O)OCC(COC(C)=O)OC(C)=O | inactive |  |
| CC(N)=O | inactive |  |
| N[C@@H](Cc1c[nH]c2ccccc12)C(=O)O | inactive |  |
| CCCCOC(=O)CCCCC(=O)OCCCC | inactive |  |
| CC1=C(C)S(=O)(=O)CCS1(=O)=O |  | 75.2 µM (active) |
| O=C(Oc1ccccc1)c1cccc(C(=O)Oc2ccccc2)c1 | inactive |  |
| Cn1cnc2c1c(=O)[nH]c(=O)n2C | inactive |  |
| Cc1occc(=O)c1O | inactive |  |

| SMILES | outcome | AC50 |
| --- | --- | --- |
| CN(C)CCCN1c2ccccc2Sc2ccc(Cl)cc21 |  | 85.7 µM (active) |
| C=CCc1ccc(OC)c(OC)c1 | inactive |  |
| CC(C)(O)c1ccc(CNC(=O)c2cccnc2Oc2ccc(F)cc2)cc1 | inactive |  |
| CS(=O)(=O)c1ccc([C@@H](C[C@H]2CCC(=O)C2)C(=O)Nc2cnccn2)cc1Cl |  | 1.41 µM (active) |
| CSc1ccc(Oc2ccc(S(N)(=O)=O)cc2CN(C)C)cc1C | inactive |  |
| NCCOCCOCCN | inactive |  |
| c1ccc2occc2c1 | inactive |  |
| CCCCCCCC(=O)OC | inactive |  |
| C/C=C/C=C/C(=O)O | inactive |  |
| Oc1ccc(O)cc1 | inactive |  |
| Oc1ccccc1O | inactive |  |
| Nc1nc(=S)c2[nH]cnc2[nH]1 |  | 11.9 µM (active) |
| Cc1c(C)c2c(c(C)c1O)CCC(C)(COc1ccc(CC3SC(=O)NC3=O)cc1)O2 (stereo not given) |  | 83.9 µM (active) |
| CCC(C)N(C)C(=O)c1cc2ccccc2c(-c2ccccc2Cl)n1 (stereo not given) | inactive |  |
| CCCC[C@H]1CN(CC2CCOCC2)C(=O)OC12CCN(C1(C)CCN(C(=O)c3c(C)ncnc3C)CC1)CC2 | inactive |  |
| CC1(C)C(=O)NC(=O)N1CO | inactive |  |
| CC(C)NCC(O)c1ccc(O)c(O)c1 (stereo not given) | inactive |  |
| CC(C)OC(=O)C(C)(C)Oc1ccc(C(=O)c2ccc(Cl)cc2)cc1 | inactive |  |
| CCCCCCCCCCCCCCCCO | inactive |  |
| NC1CCCCC1 | inactive |  |
